Shown are actives, neighbours in structure and some others; about 7.4% of the full set was active somewhere.
SMN2 splice up – enhancers of SMN2 splice variant expression; HEK293 SMN2-luciferase splicing reporter, luminescence, 30-36 h; Potency, µM (highest dose often 46.1 µM), most hits filed as activators; 210,000 compounds, 2.8% hits; AID 1458; also: nearly all actives have a fitted effect of over 55% in size
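HEK293 cells carry an SMN2 […]–luciferase reporter in which exon 7 inclusion puts luciferase in frame. Cells were plated 10-12 h before compound addition, then incubated 30-36 h at 37C. ONE-Glo luminescence was read; sodium butyrate at 4.5 mM final served as control.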
ELG1 genotoxic – induces genotoxicity in HEK293T cells with luciferase-tagged ELG1 | 330,000 compounds, 1.3% hits | HEK293T ELG1-luciferase reporter, luminescence, 16 h | Potency, µM (top dose mostly 46 µM), hits mostly activators; also: nearly all actives have a fitted effect of over 60% in size
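Screening used a luciferase reporter fused to human ELG1 in HEK293T cells. Luminescence was read on a CCD plate imager after 16 hr exposure and 30 min ONE-Glo incubation.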
NPC1 promoter act – activates the NPC1 promoter. Huh7 NPC1 promoter luciferase reporter, 24 h. Potency, µM (series often up to 9.22 µM), actives largely listed as activators. 320,000 compounds, 2.4% hits. AID 485313; also: nearly all actives have a fitted effect of over 60% in size
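Huh7 reporter cells (NPC1 promoter driving luciferase) are dosed with compound for 24 h at 37 °C, 5% CO2; luciferase detection reagent is then added and luminescence measured after 10 min at ambient temperature.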
FLuc modulator – inhibits or activates purified firefly luciferase, miR-21 counter-screen. P08659. purified FLuc, Km substrates, luminescence inhibition. Potency, µM (top dose mostly 57.5 µM), usual class: inhibitors. 360,000 compounds, 6.9% hits. AID 588342; also: nearly all actives have a fitted effect of over 55% in size
Target sequence (P08659 whole entry, looked up): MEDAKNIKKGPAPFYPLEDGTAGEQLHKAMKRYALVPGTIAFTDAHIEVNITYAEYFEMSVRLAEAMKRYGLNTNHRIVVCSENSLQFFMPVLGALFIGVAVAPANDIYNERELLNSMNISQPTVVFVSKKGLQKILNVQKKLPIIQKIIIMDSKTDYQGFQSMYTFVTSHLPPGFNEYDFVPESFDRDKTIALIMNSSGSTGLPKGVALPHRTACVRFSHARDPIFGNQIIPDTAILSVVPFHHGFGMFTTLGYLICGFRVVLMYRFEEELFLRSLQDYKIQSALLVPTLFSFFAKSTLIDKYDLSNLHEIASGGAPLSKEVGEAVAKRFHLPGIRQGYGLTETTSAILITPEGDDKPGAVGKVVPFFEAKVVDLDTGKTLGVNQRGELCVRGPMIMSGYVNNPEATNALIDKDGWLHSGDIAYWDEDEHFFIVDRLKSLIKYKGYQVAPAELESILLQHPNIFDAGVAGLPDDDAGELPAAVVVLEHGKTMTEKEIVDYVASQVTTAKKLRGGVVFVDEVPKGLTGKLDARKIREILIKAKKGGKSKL
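Purified P. pyralis luciferase, 10 nM final, with Km-level 10 uM D-luciferin and 10 uM ATP in 50 mM Tris acetate pH 7.5, 10 mM Mg acetate, 0.01% Tween-20, 0.05% BSA; 6-point qHTS titration about 60 µM downward; luminescence read.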
Luc counter – blocks Kinase-Glo luciferase, a counter-screen artifact; Kinase-Glo luciferase, ATP luminescence, 8 min; Potency, µM (top dose mostly 38.3 µM), most hits filed as inhibitors; 200,000 compounds, 0.28% hits; AID 1379; also: nearly all actives have a fitted effect of over 60% in size
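Kinase-Glo luciferase light output from ATP and luciferin was measured with 10 uM ATP, within the enzyme's linear range. Buffer: 50 mM imidazole pH 7.2, 50 mM KCl, 7 mM MgCl2, 0.01% Tween 20, 0.05% BSA; luminescence read after 8 min at ambient temperature.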
Rab9 promoter act – activates the Rab9 promoter; 320,000 compounds, 2.8% hits; Huh7 Rab9 promoter-luciferase reporter, luminescence, 24 h; Potency, µM (doses to about 9.22 µM), usual class: activators; also: nearly all actives have a fitted effect of over 60% in size
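Promoter activation is measured as luciferase luminescence in Huh7 cells stably transfected with a Rab9 promoter–luciferase construct, following 24 h compound exposure at 37 °C and 10 min reagent incubation at ambient temperature.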
Hits are given with their value; - = inactive; ? = inconclusive; . = no result given; ! = not confirmed by another sample; [ ] = dose if it differs, or a comment. Calls follow the shape of the dose curve; as a rule, active = well fitted curve in the direction sought with a large enough effect; inconclusive = small, poorly fitted or top-dose-only effect, or another doubt; inactive = no such curve, though single readings can be large; an effect the other way counts as inactive or inconclusive.

SMILES	SMN2 splice up	ELG1 genotoxic	NPC1 promoter act	FLuc modulator	Luc counter	Rab9 promoter act
NC(=O)c1ccsc1NC(=O)COC(=O)c1cc(Cl)ccc1O	.	-	-	4.3µM	.	-
Oc1ccc2ccccc2c1C=NCc1ccccc1	.	-	-	11µM	.	-
O=c1c(=NNc2ccccc2Cl)c(=O)c2ccccc12	-	?	3.16µM	0.0757µM	6.31µM	?
CCCC(=O)Nc1nnc(S(=O)(=O)N2CCCCCC2)s1	.	-	-	10.7µM!	.	-
CC(=O)c1ccc(N2CCN(C(=S)Nc3ccc(Cl)c(Cl)c3)CC2)cc1	-	-	-	-	-	-
CCN(CC)c1ccc(/C=N/Nc2cccc(C)c2)c(O)c1	?	-	-	?	-	-
Cc1ccc(S(=O)(=O)Nc2ncnc3sc(C)c(C)c23)cc1	.	-	-	-	.	-
CCCOc1ccc(CNC(=O)c2oc3ccc4c(c3c2C)C(=O)CC(C)(CC)O4)cc1 (centres undefined)	-	.	.	?	.	.
CC(C)CC(=O)NCc1nc2cccnc2n1Cc1ccccc1	.	.	.	-	.	.
COC(=O)c1ccc(-n2c(C)cc(C(=O)CSc3ccc(NC(C)=O)cc3)c2C)cc1	-	-	-	-	-	-
COc1ccc(-c2cn3cc(C)ccc3n2)cc1Br	2.2µM	?	0.89µM	0.48µM	-	1.3µM
CCC1(C)N=C(c2ccc3c(c2)OCO3)CC(c2ccccc2O)N1 (centres undefined)	?	-	-	7.57µM	?	?
N#C/C(=C\c1c[nH]c2ccccc12)C(=O)NCC1CCCO1 (centres undefined)	.	?	-	17µM	-	-
CCN(CC)c1ccc(C(=O)N2CCc3c([nH]c4ccccc34)C2c2ccc(F)cc2)cc1 (centres undefined)	.	.	.	-	.	.
CC1=NN(c2ccccc2)C(=O)/C1=C\c1cn(C)c2ccccc12	-	-	-	9.5µM	-	-
Cn1c(SCC(=O)NCCc2ccccc2)nnc1C1CCCCC1	.	-	-	-	.	-
COc1ccc(CNc2ncnc3c2[nH]c2cc(OC)c(OC)cc23)cc1	.	-	-	23.9µM	.	-
CCOc1ccc(-c2cc(NC(=O)Nc3ccccc3Cl)c(C(=O)OC)s2)cc1	-	.	.	8.49µM	.	.
COC(=O)CC(NC(=O)c1ccc(C)cc1)c1ccc2c(c1)OCO2 (centres undefined)	-	-	-	-	-	-
Cc1ccc(N(C)S(=O)(=O)c2ccc3[nH]c(=O)ccc3c2)cc1	.	.	.	8.49µM	.	.
CCCN1C(=O)c2cccc3c(N4CCCCC4)ccc(c23)C1=O	-[1.84 µM]	?	-	11µM	-	?
CC(C)(C)c1ccc(C(=O)N2CCCC2)s1	.	?	-	15.1µM	.	-
CCOC(=O)C1CCN(C(=O)c2ccc(-n3ccc4ccccc43)s2)CC1	.	.	.	-	.	.
CCC(=O)Nc1cccc(-c2ccc(N3CCN(C)CC3)nn2)c1	.	?	2.51µM	6.75µM	.	?
Cc1ccccc1C(=O)Nc1ccc(Br)c(C)n1	-	11.6µM	?	23.9µM	-	?
SMILES	SMN2 splice up	ELG1 genotoxic	NPC1 promoter act	FLuc modulator	Luc counter	Rab9 promoter act
Nn1c(COc2ccc(Cl)cc2)nc2ccccc2c1=O	14µM	?	?	?	-	?
CC1(c2ccc(Cl)cc2)NC(=O)N(CC(=O)Nc2ccc(N3CCCCC3)cc2)C1=O (centres undefined)	.	-	-	-	.	-
Cc1cccnc1Nc1nc(-c2ccc(O)c(O)c2)cs1	-	5.2µM	-	17µM	-	?
CCOC(=O)c1cnc2cc(-c3ccc(Cl)cc3)nn2c1-c1ccccc1	-	.	.	-	.	.
O=[N+]([O-])c1ccc2nc(-c3ccccc3)n(OCc3ccc(Cl)cc3)c2c1	-	-	-	?	-	-
O=C(NCCc1c[nH]c2ccccc12)c1ccc2[nH]c(=O)c(=O)[nH]c2c1	.	-	-	-	.	-
Cc1ccc(CC(=O)Nc2cccc(C)n2)cc1	12.6µM	20.6µM	?	?	-	?
CCOC(=O)CSc1ccc(-c2nc3cc(C)c(C)cc3[nH]2)cn1	-	?	?	1.1µM	-	?
COC(=O)N/N=C/c1ccc(Oc2ccccc2)cc1	11µM	?	?	15µM	-	?
COC(=O)c1ccc(C(/C=C/[C@@H](C)C(=O)N[C@H](C)CO)NC(=O)OCc2ccccc2)cc1 (some centres undefined)	-	.	.	.	-	.
Cc1cc(C(=O)Nc2nnc(C3CCCCC3)s2)cs1	-	?	?	-[2.3 µM]	-	1.6µM
O=C(/C=C/Nc1cccc(O)c1)c1ccccc1	?	?	?	0.17µM	?	-
O=C1c2ccccc2NC(c2ccccc2)N1/N=C/c1ccccc1 (centres undefined)	25.1µM	-	2.51µM	?	-	2.51µM
